Measured values published in PubChem BioAssay AID1159580 (chemical genetic matrix, 2015).
Several values for one entry are separate records, joined by “and”; a condition that tells them apart may be missing. Equal values may be shown once. Screen size: about 5,500 compounds; about 2,000 (36%) were called active. Not shown: some 18% with an inconclusive outcome. This is one part of the list. A number with no mark means an inactive call. No stated cut-off is given here; in the data, active means normalized growth mostly below about 0.91 (no sharp cut-off); inconclusive means no clear call, values can overlap the other calls; inactive means mostly above about 0.92.

Experiment: chemical genetic growth profiling, strain panel (AID 1159580);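 further: tested at 20 µM; growth read once vehicle control cultures reached saturation at 30 °C; 1 = growth at the plate median or of vehicle wells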
Conditions: S. cerevisiae deletion strains, growth OD

## C[C@H](CCC(=O)O)[C@H]1CCC2C3C(CC[C@@]21C)[C@@]1(C)CC[C@@H](O)C[C@H]1C[C@@H]3O (stereo partly specified)
Locus YAL013W, strain DEP1, stronger effect = lower value
  normalized growth: 0.984
Locus YAL021C, strain ccr4, stronger effect = lower value
  normalized growth: 1.02
Locus YAL026C, strain drs2, stronger effect = lower value
  normalized growth: 0.997
Locus YAL030W, strain snc1, stronger effect = lower value
  normalized growth: 0.983
Locus YBL061C, strain skt5, stronger effect = lower value
  normalized growth: 0.986
Locus YBR009C, strain hhf1, stronger effect = lower value
  normalized growth: 1.03
Locus YBR021W, strain FUR4, stronger effect = lower value
  normalized growth: 0.988
Locus YBR023C, strain chs3, stronger effect = lower value
  normalized growth: 0.987
Locus YBR171W, strain sec66, stronger effect = lower value
  normalized growth: 0.961
Locus YBR229C, strain ROT2, stronger effect = lower value
  normalized growth: 0.985
Locus YBR231C, strain swc5, stronger effect = lower value
  normalized growth: 0.996
Locus YBR279W, strain paf1, stronger effect = lower value
  normalized growth: 1
Locus YCL011C, strain gbp2, stronger effect = lower value
  normalized growth: 1.02
Locus YCL016C, strain dcc1, stronger effect = lower value
  normalized growth: 1.04
Locus YCL029C, strain bik1, stronger effect = lower value
  normalized growth: 0.963
Locus YCL069W, strain vba3, stronger effect = lower value
  normalized growth: 0.991
Locus YCR088W, strain abp1, stronger effect = lower value
  normalized growth: 0.989
Locus YDL005C, strain med2, stronger effect = lower value
  normalized growth: 0.989
Locus YDL035C, strain GPR1, stronger effect = lower value
  normalized growth: 0.992
Locus YDL040C, strain nat1, stronger effect = lower value
  normalized growth: 0.983
Locus YDL074C, strain BRE1, stronger effect = lower value
  normalized growth: 0.946
Locus YDL101C, strain DUN1, stronger effect = lower value
  normalized growth: 0.986
Locus YDL134C, strain PPH21, stronger effect = lower value
  normalized growth: 0.981
Locus YDL185W, strain tfp1, stronger effect = lower value
  normalized growth: 0.972
Locus YDL192W, strain arf1, stronger effect = lower value
  normalized growth: 0.979
Locus YDR001C, strain nth1, stronger effect = lower value
  normalized growth: 0.982
Locus YDR069C, strain doa4, stronger effect = lower value
  normalized growth: 0.954
Locus YDR101C, strain arx1, stronger effect = lower value
  normalized growth: 0.986
Locus YDR137W, strain rgp1, stronger effect = lower value
  normalized growth: 0.821 (active)
Locus YDR150W, strain NUM1, stronger effect = lower value
  normalized growth: 0.997
Locus YDR159W, strain sac3, stronger effect = lower value
  normalized growth: 1.04
Locus YDR162C, strain NBP2, stronger effect = lower value
  normalized growth: 0.989
Locus YDR195W, strain ref2
  normalized growth: 0.94
Locus YDR297W, strain sur2, stronger effect = lower value
  normalized growth: 0.989
Locus YDR318W, strain mcm21, stronger effect = lower value
  normalized growth: 0.977
Locus YDR334W, strain swr1, stronger effect = lower value
  normalized growth: 0.961
Locus YDR335W, strain msn5, stronger effect = lower value
  normalized growth: 0.981
Locus YDR388W, stronger effect = lower value
  normalized growth: 0.98
Locus YDR392W, strain spt3, stronger effect = lower value
  normalized growth: 1.1
Locus YDR502C, strain sam2, stronger effect = lower value
  normalized growth: 0.984
Locus YEL003W, strain gim4, stronger effect = lower value
  normalized growth: 0.976
Locus YEL037C, strain rad23, stronger effect = lower value
  normalized growth: 1
Locus YEL061C, strain CIN8 (second series), stronger effect = lower value
  normalized growth: 0.983
Locus YEL061C, strain CIN8, stronger effect = lower value
  normalized growth: 0.99
Locus YER015W, strain faa2, stronger effect = lower value
  normalized growth: 1.03
Locus YER016W, strain bim1, stronger effect = lower value
  normalized growth: 0.998
Locus YER110C, stronger effect = lower value
  normalized growth: 0.984
Locus YER111C, strain swi4, stronger effect = lower value
  normalized growth: 0.979
Locus YER155C, strain BEM2 (second series), stronger effect = lower value
  normalized growth: 1.02
Locus YER155C, strain BEM2, stronger effect = lower value
  normalized growth: 0.99
Locus YER167W, strain BCK2, stronger effect = lower value
  normalized growth: 0.988
Locus YFR010W, strain ubp6, stronger effect = lower value
  normalized growth: 0.969
Locus YGL078C, strain dbp3, stronger effect = lower value
  normalized growth: 0.967
Locus YGL086W, strain mad1, stronger effect = lower value
  normalized growth: 0.985
Locus YGL167C, strain pmr1, stronger effect = lower value
  normalized growth: 0.974
Locus YGL173C, strain kem1, stronger effect = lower value
  normalized growth: 0.951
Locus YGL227W, strain vid30, stronger effect = lower value
  normalized growth: 0.998
Locus YGL240W, strain doc1, stronger effect = lower value
  normalized growth: 0.982
Locus YGL248W, strain PDE1, stronger effect = lower value
  normalized growth: 0.996
Locus YGL253W, strain hxk2, stronger effect = lower value
  normalized growth: 1.02
Locus YGR078C, strain PAC10, stronger effect = lower value
  normalized growth: 0.99
Locus YGR135W, strain pre9, stronger effect = lower value
  normalized growth: 0.975
Locus YGR229C, strain SMI1, stronger effect = lower value
  normalized growth: 0.99
Locus YGR252W, strain gcn5, stronger effect = lower value
  normalized growth: 1.09
Locus YHR013C, strain ard1, stronger effect = lower value
  normalized growth: 1.03
Locus YHR027C, strain rpn1, stronger effect = lower value
  normalized growth: 1
Locus YHR030C, strain SLT2, stronger effect = lower value
  normalized growth: 1 and 0.948
Locus YHR079C, strain IRE1 (second series), stronger effect = lower value
  normalized growth: 0.974
Locus YHR079C, strain IRE1, stronger effect = lower value
  normalized growth: 0.945
Locus YHR094C, strain hxt1, stronger effect = lower value
  normalized growth: 0.982
Locus YHR129C, strain ARP1, stronger effect = lower value
  normalized growth: 1
Locus YHR142W, strain chs7, stronger effect = lower value
  normalized growth: 0.999
Locus YHR200W, strain rpn10, stronger effect = lower value
  normalized growth: 1
Locus YIL066C, strain RNR3, stronger effect = lower value
  normalized growth: 0.98
Locus YIL073C, strain SPO22, stronger effect = lower value
  normalized growth: 1.01
Locus YIL125W, strain kgd1, stronger effect = lower value
  normalized growth: 0.992
Locus YIR030C, strain dcg1, stronger effect = lower value
  normalized growth: 0.982
Locus YJL092W, strain hpr5, stronger effect = lower value
  normalized growth: 0.985
Locus YJL095W, strain BCK1 (second series), stronger effect = lower value
  normalized growth: 0.988
Locus YJL095W, strain BCK1, stronger effect = lower value
  normalized growth: 0.95 and 0.958
Locus YJL115W, strain asf1, stronger effect = lower value
  normalized growth: 0.984
Locus YJL129C, strain trk1, stronger effect = lower value
  normalized growth: 0.99
Locus YJL134W, strain LCB3, stronger effect = lower value
  normalized growth: 0.994
Locus YJL154C, strain vps35, stronger effect = lower value
  normalized growth: 0.983
Locus YJL164C, strain tpk1, stronger effect = lower value
  normalized growth: 1.04
Locus YJL166W, strain qcr8, stronger effect = lower value
  normalized growth: 0.933
Locus YJL168C, strain set2, stronger effect = lower value
  normalized growth: 0.982
Locus YJL187C, strain SWE1 (second series), stronger effect = lower value
  normalized growth: 0.975
Locus YJR043C, strain POL32, stronger effect = lower value
  normalized growth: 0.985
Locus YJR066W, strain TOR1, stronger effect = lower value
  normalized growth: 0.937
Locus YJR075W, strain HOC1, stronger effect = lower value
  normalized growth: 0.991
